Most compounds without a hit are left out; they make up all but 2.9% or so of the library.
KLK7 zymogen act: activators of human kallikrein-7 zymogen | AID 652039 | 370,000 tested, 0.9% active | activation, % at 7 µM | purified proKLK7, EDANS-DABCYL substrate fluorescence; 100% is mature enzyme control, 0% vehicle;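 active means activation above the mean of all tested compounds plus 3 SD, computed per campaign excluding outliers beyond control limits, cut at about 13% in these data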
PLCb3 inh: blocks human PLC-beta3 enzyme activity. Q01970. Purified PLC-beta3, fluorogenic substrate, fluorescence. inhibition, % at 12.2 µM. 370,000 tested, 0.18% active; in the data active means inhibition above about 11%;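 further: 0% = median of compound wells on plate and 100% = full blocker control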
ADAM10 inh: ADAM10 inhibition, QFRET primary screen | O14672 | recombinant ADAM10, EDANS/DABCYL FRET peptide cleavage, 3 h | inhibition, % at 7 µM | 370,000 tested, 0.62% active | AID 720582;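 active means inhibition above a per-campaign cutoff equal to the mean of compounds falling between control-based bounds plus 3 SD, cut at about 20% in these data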;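 further: 0% = DMSO wells while the 100% control is not disclosed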
ADAM17 inh: inhibits human ADAM17. recombinant ADAM17, EDANS/DABCYL FRET peptide cleavage. inhibition, % at 6.95 µM. P78536. AID 720648. 370,000 tested, 0.83% active;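 active means inhibition above the mean of compounds lying between control limits plus 3 SD, set per campaign, cut at about 8.5% in these data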;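 further: 0% = DMSO-only wells as the low control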
PLC-gamma1 inh: inhibitors of human phospholipase C gamma1 | P19174 | purified PLC-gamma1, fluorogenic substrate, fluorescence | inhibition, % at 12.2 µM | 370,000 tested, 0.84% active | AID 720700; in the data active means inhibition above about 9.5%
proKLK7 act conf: confirmation of human kallikrein-7 zymogen activators; shares compounds with KLK7 zymogen act; 3,200 tested, 68% active; purified proKLK7, EDANS-DABCYL substrate fluorescence; scaled: vehicle 0, mature enzyme 100; activation, % at 7 µM; AID 686949;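 active means activation, as change over the incubation, above the mean of all tested compounds plus 3 SD, cut at about 13% in these data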
EDANS-DABCYL int: counter-screen for kallikrein-7 activators: EDANS-DABCYL optical interference. 3,200 tested, 80% active. EDANS-DABCYL substrate fluorescence interference, no enzyme, 4 h; solvent 0%, active enzyme control 100%. shares compounds with KLK7 zymogen act. activation, % at 7 µM;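 active means activation above the all-compound mean plus 3 SD, ignoring values outside control-based bounds, cut at about 4.8% in these data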;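 further: value is the 4 h activation minus the activation read at time zero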
K7 EDANS ctr: optically interferes with EDANS-DABCYL fluorescence, kallikrein-7 activator counter-screen; EC50, µM; 250 tested, 20% active; shares compounds with KLK7 zymogen act; EDANS-DABCYL peptide fluorescence interference, no enzyme;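 active means compounds that raise the fluorescence signal in this interference counterscreen, with EC50 at or below 10 µM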;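 further: intact quenched peptide substrate alone read at 355 nm excitation and 520 nm emission; signal is fluorescence gain from T0 to T4 after four hours at room temperature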
The depositor's hits bear a star; i = inactive; nt = not tested or not shown.

SMILES	KLK7 zymogen act	PLCb3 inh	ADAM10 inh	ADAM17 inh	PLC-gamma1 inh	proKLK7 act conf	EDANS-DABCYL int	others
O=C(Nc1ccccc1)C(=O)Nc1ccc2c(c1)N(C(=O)C1CC1)CCC2	0	-3	6	1	2	nt	nt
C[C@@H]1CN([C@H](C)CO)S(=O)(=O)c2ccc(C#Cc3ccccc3F)cc2O[C@@H]1CN(C)C(=O)Cc1ccccc1	-2	-29	-3	1	-28	nt	nt
CCCCN(CC)CCNC(=O)c1cc2c(=O)n(C)c3ccccc3c2s1	19*	-305	i	-445	-259	1	-2
CC1Oc2ccccc2C=C1/C=N/NC(=O)c1ccncc1 (stereo not given)	-3	-127	-3	-6	-89	nt	nt
Cc1cccc(-c2cc(N3CCCN(C)CC3)n3nccc3n2)c1	29*	-344	i	-154	-296	-3	-3
CCOC(=S)SCC(=O)N1CCc2cc(OC)c(OC)cc2C1C1C(=O)CC(C)(C)CC1=O (stereo not given)	26*	-127	-106	-30	-128	3	3
CCN(CC)CCCNC(=O)/C(=C\c1cccn1C)NC(=O)c1cccs1	0	8	1	3	3	nt	nt
O=C(c1nc2n(n1)C(c1ccc(Cl)cc1)C=C(c1ccccc1)N2)N1CCOCC1 (stereo not given)	54*	i	-143	-48	i	-37	-34
Cc1cccn2c(=O)c(C=O)c(Cl)nc12	92*	-24	-28	-12	-11	16*	19*
COc1ccc(C2Nc3ccccc3C(=O)N2NS(C)(=O)=O)cc1OC (stereo not given)	59*	i	i	-210	-458	22*	13*	K7 EDANS ctr=i
COCCn1c(C)cc(/C=C(\C#N)C(=O)OCC(=O)Nc2ccc(S(N)(=O)=O)cc2)c1C	14*	-18	-19	-2	-10	1	0
Cc1ccc(C2OC34CCCCCC3C(C#N)(C(=N)O4)C2(C#N)C#N)cc1 (stereo not given)	16*	-306	i	-309	-294	29*	34*
CC(C)(C)OC(=O)N(Cc1ccccc1)Cc1ccccc1OCc1cccc(NC(=O)C2CCC2)c1	0	-1	-8	-3	0	nt	nt
Cc1ccc(S(=O)(=O)NC[C@@H]2C[C@H](c3ccccc3)ON2S(=O)(=O)c2ccc(C)cc2)cc1	nt	-3	16	7	-1	nt	nt
Cc1ccc(S(=O)(=O)ON2C(=O)c3cccc4cccc(c34)C2=O)cc1	19*	-12	-13	-1	-12	-32	39*
COc1ccc(NC(=O)c2cc3c(=O)n(C)c4ccccc4c3n2C)cc1OC	-4	-1	-1	-2	-3	nt	nt
CCCc1cc(=O)oc2c(CN(CC)CC)c(O)c(Cl)cc12	53*	i	i	i	i	66*	68*
O=C(COC(=O)c1ccccc1NCCO)NCCc1ccccc1	19*	i	i	-434	i	16*	22*
CCC(C)[C@H](NC(=O)[C@@H]1Cc2ccccc2CN1)C(=O)NCc1ccc(OC)cc1 (stereo not given in full)	0	6	-10	0	4	nt	nt
CC(C)(C)CC(C)(C)N1CNC(=S)NC1	0	-6	-1	-8	9	nt	nt
CCOc1ccc(CC(=O)N2CCN=C2SCc2ccc([N+](=O)[O-])cc2)cc1	0	-2	2	-2	1	nt	nt
COc1cc2c(cc1OC)C(C1(O)CCCCC1)NCC2 (stereo not given)	21*	-189	-92	-30	-114	14*	14*
Clc1cccc(Cc2c(-c3ccco3)nc3c4ccccc4ccn23)c1	0	-41	-36	-10	-31	nt	nt
N=c1oc2ccc3ccccc3c2cc1-c1nnc2n1CCCCC2	63*	i	i	i	i	72*	72*
COc1ccc(OCCNS(=O)(=O)c2ccc3oc4ccccc4c3c2)cc1	0	0	12	-3	-59	nt	nt
SMILES	KLK7 zymogen act	PLCb3 inh	ADAM10 inh	ADAM17 inh	PLC-gamma1 inh	proKLK7 act conf	EDANS-DABCYL int	others
CC12CN(NC(=O)c3ccccc3F)C3(C#N)CC1CCC23C (stereo not given)	0	-1	-6	-5	-1	nt	nt
O=C(O)c1cccc(CN2C(=O)SC(Nc3cccc4ccccc34)C2=O)c1 (stereo not given)	60*	-35	-95	-31	-24	62*	69*
COc1cccc(NC(=O)CN(C)CC(=O)NCC(=O)Nc2ccc(F)cc2)c1	-1	-7	-12	-2	0	nt	nt
CCS(=O)(=O)N1CCc2nc(-c3ccccc3)sc2C1	0	2	-1	-4	-3	nt	nt
Nc1ccc(-c2nc3ccc([N+](=O)[O-])cc3[nH]2)cc1	0	-15	7	3	-12	nt	nt
COc1ccc(-n2c(O)c(/C=N/NS(=O)(=O)c3ccc(C)cc3)c3ccccc3c2=O)cc1OC	48*	-258	-111	-47	-224	0	0
COc1ccccc1C1C=C(c2ccccc2)Nc2nnnn21 (stereo not given)	21*	-224	-33	-6	-173	16*	14*	K7 EDANS ctr=i
Cc1ccc2cc(CCNC(=O)c3ccc(S(=O)(=O)N4CCOCC4)cc3)c(=O)[nH]c2c1C	0	-9	-8	2	3	nt	nt
O=C(COc1ccc(-n2cnnn2)cc1)N1CCN(c2ccc(F)cc2)CC1	-1	1	6	2	-3	nt	nt
O=c1oc2cc(OCc3c(F)cccc3Cl)ccc2cc1-c1ccccn1	-6	-73	-213	-58	-60	nt	nt
O=C(Oc1cc(=O)oc2ccccc12)c1ccco1	0	-10	-2	-2	-4	nt	nt
COC(=O)c1nc2nc(-c3cccs3)cc(C(F)(F)F)n2n1	205*	i	i	i	i	63*	67*
O=C(O)c1cccc(NS(=O)(=O)c2ccc3c4c(cccc24)C(=O)N3)c1	1	-20	-5	-1	-9	nt	nt
COc1ccc(-c2cc(C(=O)Oc3ccc([N+](=O)[O-])cc3)c3ccccc3n2)cc1	33*	i	i	i	i	64*	71*
COC(=O)c1ccccc1-c1c2ccc(=N)cc-2oc2cc(N)ccc12	101*	i	-8	-1	i	65*	86*
Cc1cc(-c2nc3cccnc3s2)ccc1NS(=O)(=O)c1cccs1	71*	i	i	i	i	66*	57*
Clc1ccc2nc(-c3ccc4c(c3)OCO4)cn2c1	14*	-368	i	-230	-261	7	7.8*
CCCCNC(=O)c1nc(-c2cccc(C(F)(F)F)c2)oc1-c1ccc(OC(F)(F)F)cc1	0	-1	-6	-2	-1	nt	nt
N#Cc1cc2c(=O)n3ccccc3nc2n(CCCN2CCOCC2)c1=O	48*	i	i	i	i	44*	40*
COC(=O)C(C)Oc1cc(OC(C)C(=O)OC)c2c(C)c(Cl)c(=O)oc2c1 (stereo not given)	65*	i	i	i	i	-40	29*
